Screens as filed in PubChem BioAssay.
The full list was thinned out, with hits kept by preference.
Cycloheximide cs = Cycloheximide Counterscreen for Small Molecule Inhibitors of Shiga Toxin. max response, %. 12% of 300,000 active. cell reporter, cycloheximide protein synthesis inhibition counterscreen; in the data active = max response mostly above about 13%, no sharp cut-off; inactive = mostly below about 14%; note: read at 38.3 µM for the half of the compounds with a filed dose; 0% is about no effect
TbPYK inhibitor = qHTS of Trypanosoma Brucei Inhibitors; Potency, µM (highest dose often 76.8 µM), without a hit: at the top dose activity, negative = inhibition, most hits filed as inhibitors; 0.12% of 410,000 active; pyruvate kinase (Trypanosoma brucei), Q57TT1; TbPYK enzyme, Kinase-Glo Plus ATP luminescence, 45 min; note: potency is the fitted concentration of half-maximal effect; % is set by controls: 0 for no effect and ±100 for the full control effect; nearly all actives have a fitted effect of over 50% in size
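TbPYK + substrate in 50 mM TEA pH 7.2, 100 mM KCl, 10 mM MgCl2, 0.05% BSA, 0.01% Tween-20; cpd pinned; ADP 130 uM final; 45 min RT; Kinase-Glo Plus 10 min; luminescence endpoint.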
Sm TGR block = qHTS Assay for the Inhibitors of Schistosoma Mansoni Peroxiredoxins | Schistosoma mansoni thioredoxin glutathione reductase (TGR), Q962Y6 | purified TGR, DTNB reduction, TNB absorbance 405 nm | Potency, µM (titrated, usually from 114 µM), for the others: at the top dose activity change, negative = inhibition, actives largely listed as inhibitors | 3% of 360,000 active | AID 485364, 2010; note: potency is the fitted concentration of half-maximal effect; % is set by controls: 0 for no effect and ±100 for the full control effect; nearly all actives have a fitted effect of over 60% in size
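Kinetic colorimetric format: TGR-catalysed, NADPH-driven DTNB reduction monitored via TNB absorbance. Enzyme dispensed at 20 nM; compound exposure 15 min at room temperature before reaction start.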
Shiga toxin inh = A qHTS for Small Molecule Inhibitors of Shiga Toxin; Vero cells, Shiga toxin protein synthesis inhibition reporter; inhibition, % at 38.7 µM; 9.2% of 290,000 active; AID 2315, 2010; in the data active = inhibition mostly above about 28%, no sharp cut-off; inactive = mostly below about 43%; note: 0% is about no effect
FBPA Giardia inh = qHTS Assay for Inhibitors of Fructose-1,6-bisphosphate Aldolase from Giardia Lamblia | A8B2U2 | purified Giardia FBPA | Potency, µM (highest dose often 59.6 µM), for the others: at the highest dose activity, negative = inhibition, most hits filed as inhibitors | 0.71% of 290,000 active | AID 2451, 2010; note: potency is the fitted concentration of half-maximal effect; % is set by controls: 0 for no effect and ±100 for the full control effect; nearly all actives have a fitted effect of over 55% in size
Target sequence (A8B2U2 whole entry, looked up): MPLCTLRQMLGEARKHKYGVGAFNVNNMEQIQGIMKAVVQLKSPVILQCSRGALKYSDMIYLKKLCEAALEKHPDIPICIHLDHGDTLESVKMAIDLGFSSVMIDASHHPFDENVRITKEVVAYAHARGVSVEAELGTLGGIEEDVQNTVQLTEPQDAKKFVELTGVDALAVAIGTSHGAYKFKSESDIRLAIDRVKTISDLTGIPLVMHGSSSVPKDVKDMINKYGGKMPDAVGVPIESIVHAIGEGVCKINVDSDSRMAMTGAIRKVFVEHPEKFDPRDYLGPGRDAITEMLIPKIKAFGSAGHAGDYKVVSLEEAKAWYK
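40 nM FBPA preincubated 10 min at RT with compound (up to 57.5 uM final), then substrate plus GAPDH/TPI/NAD/arsenate coupling and diaphorase/resazurin added. Fluorescence read after 20 min at RT, 525/598 nm.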
LmPK inhibitor = qHTS Assay for Inhibitors of Leishmania Mexicana Pyruvate Kinase (LmPK) | purified LmPK, Kinase-Glo ATP luminescence, 1 h | Potency, µM (highest dose often 57.5 µM), inactives show at the top dose activity change, negative = inhibition, actives largely listed as inhibitors | Q27686 | AID 1721, 2009 | 0.37% of 290,000 active; note: potency is the fitted concentration of half-maximal effect; % is set by controls: 0 for no effect and ±100 for the full control effect
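Purified LmPK (0.1 nM) with 0.5 mM PEP and 0.1 mM ADP in imidazole buffer pH 7.2 with MgCl2/KCl, 1 h at room temperature. ATP formed was read by luciferase luminescence and normalized to no-enzyme and uninhibited controls.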
* hit, by the source's call; ? = inconclusive; · = no result given; [ ] = dose if it differs, or a comment. Unless noted, calls come from the whole dose curve; as a rule, active = well fitted curve in the direction sought with a large enough effect; inconclusive = small, poorly fitted or top-dose-only effect, or another doubt; inactive = no such curve, though single readings can be large; an effect the other way counts as inactive or inconclusive.

SMILES	Cycloheximide cs	TbPYK inhibitor	Sm TGR block	Shiga toxin inh	FBPA Giardia inh	LmPK inhibitor
COc1ccc(/C=N/n2c(-c3ccc(C)cc3)n[nH]c2=S)cc1OC	1	?	1%	-6	4%	-12%
COc1ccc(OC)c(NC(=O)CN2CCCN(Cc3ccccc3Cl)S2(=O)=O)c1	·	8%[15.4 µM]	6%	·	·	·
C=CCC(C)(O)/C=C/c1ccccc1 (stereo not drawn)	·	·	·	·	-1%	·
Cc1ccc2oc(C(=O)N(Cc3ccccc3F)C3CCS(=O)(=O)C3)c(C)c2c1 (stereo not drawn)	·	4%	2%	·	·	·
Cc1ccc(CSCC(=O)NCCc2ccccc2)cc1	18*	-5%	-6%	85	3%	1%
Cc1ccc[n+](/C(C(=S)NCc2ccco2)=C(/[O-])c2ccccc2Cl)c1	-1	-3%	32µM*	-7	?	3%
COc1ccc(NC(=O)C2Cc3ccccc3CN2C(=O)c2ccco2)cc1 (stereo not drawn)	21*	-2%	?	43	·	-7%
COC(=O)c1ccc(NC(=O)CSc2nc3ccc(N4C(=O)C5C6C=CC(C6)C5C4=O)cc3s2)cc1 (stereo not drawn)	23*	2%	-2%	4	1%	2%
N=C(N)SCc1cn2ccccc2n1	12	5%	-8%	-2	-30%	-5%
COc1ccc(NC(=O)N2CCc3c([nH]c4ccc(OC)cc34)C2c2ccc(OC)cc2)cc1 (stereo not drawn)	·	3%	5%	·	·	·
CC1CCCCN1C(=O)COC(=O)/C=C/c1ccc2ccccc2n1 (stereo not drawn)	48*	1%	4%	48*	-2%	0%
O=C1CCCC/C1=C\Nc1ccc(C(=O)O)c(O)c1	17*	-11%	0%	62*	-14%	-25%
Cc1[nH]c(SCC(=O)Nc2cc(S(C)(=O)=O)ccc2Cl)nc1Cc1ccccc1	·	-5%	3.5µM*	·	·	·
Cc1ccccc1NC(=O)CC(=O)Nc1ccccc1C	-2	-5%	-6%	-5	0%	0%
Cc1ccc([N+](=O)[O-])cc1S(=O)(=O)N1CCn2cccc2C1c1ccccc1 (stereo not drawn)	·	2%	4%	·	·	·
CCC(=NCc1ccc(Cl)c(Cl)c1)c1nc(-c2ccco2)oc1O	23	-3%	-3%	48*	4%	1%
Cc1ccc2cc(CN(CC3CCCO3)S(=O)(=O)c3ccccc3)c3nnnn3c2c1 (stereo not drawn)	11	-4%	7%	30	2%	7%
CCOC(=O)N1CCN(C(=O)CSCC(=O)Nc2nc(-c3ccc(OC)cc3)cs2)CC1	10	-12%	3%	-3	1%	-1%
CC1CCN(C(=O)COC(=O)c2ccccc2NC(=O)c2ccco2)CC1	44*	8%	-5%	101*	12%	1%
Cc1ccc(-n2ncc3c(NCCc4ccccc4)ncnc32)cc1C	·	-11%	4%	·	·	·
COc1ccc(-c2ccc(SCC(=O)c3cccs3)nn2)cc1OC	15	-3%	3%	56*	-7%	1%
O=C(NCC(c1ccc2c(c1)OCO2)N1CCOCC1)c1ccc(F)cc1 (stereo not drawn)	·	-3%	-3%	·	·	·
O=C(NN1CCOCC1)c1ccccc1	6	1%	8%	-22	·	-10%
COc1ccc(-c2cn3cc(Br)cnc3n2)cc1	25*	7%	-8%	23	-4%	-11%
CC1CCc2sc(-c3n[nH]c(=S)o3)cc2C1 (stereo not drawn)	19*	?	12%	41*	?	?
SMILES	Cycloheximide cs	TbPYK inhibitor	Sm TGR block	Shiga toxin inh	FBPA Giardia inh	LmPK inhibitor
CC(=O)Nc1ccc(S(=O)(=O)NC2=C(N3CCN(C)CC3)C(=O)c3ccccc3C2=O)cc1	-2	-10%	?	4	0.71µM*	-6%
O=C(C1=C(O)C(=O)N(c2ccccc2)C1c1ccc([N+](=O)[O-])cc1)c1cccs1 (stereo not drawn)	-2	5%	0%	-9	2%	8%
O=C(CSc1nccn1Cc1ccc(F)cc1)Nc1nc2ccccc2s1	·	-4%	8%	·	·	·
Cc1cccc(NC(=O)Cn2c(=O)n(Cc3ccc4c(c3)OCO4)c(=O)c3ccccc32)c1	·	1%	10%	·	·	·
COc1ccc(NC(=O)CCc2nnc3n(Cc4ccccc4Cl)c(=O)c4ccccc4n23)cc1	·	5%	3%	·	·	·
Cc1ccccc1CS(=O)(=O)Cc1ccc(C(=O)NCCc2ccccc2)o1	23*	0%	?	12	25%	1%
S=C(N/N=C1\CCc2ccccc21)NC1CCCCC1	32*	0%	-25%	112*	-1%	-2%
COc1ccc(N2C3=C(CC4=C2CCCC4=O)C(=O)CCC3)cc1	-4	?	40µM*	-4	2%	-11%
Cc1noc(N)c1C(=O)Nc1ccc(C(C)(C)C)cc1	40*	-9%	-1%	136*	-12%	?
CCOC1=CC2=C(C(=O)C(Cl)=CC2=O)[C@@H]2CN(S(=O)(=O)c3ccc(C)cc3)[C@@H](c3ccccc3)[C@H]12	·	2.5µM*	·	·	·	·
O=C(NCCCN1CCCC1=O)Nc1ccccc1F	19*	-2%	2%	37*	-3%	-6%
COC(=O)Cc1ccc(NC(=O)c2ccc(C)c(C)c2)cc1	45*	·	-22%	51*	-12%	0%
CCN1C(=O)N/C(=C/c2cc(C)n(Cc3ccccc3)c2C)C1=O	27*	6%	-6%	37*	-10%	-1%
COc1cc(/C=N\NC(=O)CN2CCOCC2)ccc1OCC(=O)Nc1ccc(C)c(C)c1	14*	-2%	89µM*	35*	0%	1%
O=C(O)COc1ccccc1/C=N/NC(=O)C(O)c1ccccc1 (stereo not drawn)	-2	5%	4%	-6	-8%	-3%
CC[C@H](C)/C=C(C)/C=C/C(=O)Cc1cc(O)c(C)c(O)c1C=O	2	0%	28µM*	-4	-21%	0%
O=C(c1ccccc1)C(CN1CCCC1)c1ccccc1 (stereo not drawn)	-5	-15%	45µM*	-21	-7%	2%
COc1cc2nc(NCCc3cccc(C)c3)n3nc(-c4ccccc4)nc3c2cc1OC	·	1%	5%	·	·	·
O=C(OCc1csc(-c2ccccc2)n1)c1ccccc1O	61*	3%	30%	110*	0%	?
CCCCCCCCCCCCCCCC(=O)OC[C@H](O)[C@H]1OC[C@@H](O)[C@@H]1O	·	2%	·	·	·	·
COc1ccc(CNC(=O)CS(=O)Cc2nc(-c3ccccc3C)oc2C)cc1 (stereo not drawn)	-4	-13%	?	-15	6%	0%
COc1ccc(CNc2nc3nc(C)c(Cl)c(C)n3n2)cc1OC	·	3%	·	·	·	·
